Assay outcomes deposited in PubChem BioAssay by several laboratories.
CYP2C9 activ – increases human cytochrome P450 2C9 activity; P11712; recombinant CYP2C9, luciferin-H conversion, luminescence; active compounds read high; factor 1 = untreated enzyme, 0 = blocked; activation factor at 5 µM; hit rate 1.4% among 96,000; AID 1024;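 active = activation factor of 2 or more for CYP2C9 at a 5 µM dose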;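 note: 0 = sulfaphenazole-blocked wells and 1 = vehicle-only wells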
CYP2C19 inhib – blocks human cytochrome P450 2C19 | P33261 | CYP2C19 Supersomes, luciferin-H EGE luminescence, 30 min | inhibition, % at 5 µM | AID 778 | hit rate 21% among 96,000;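 active = CYP2C19 inhibition above a set limit at 5 µM in the primary screen, cut at about 50% in these data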;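 note: plate controls were negative control wells for no effect and 2.5 mM tranylcypromine positive control for full effect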
Target sequence (P33261 whole entry, looked up): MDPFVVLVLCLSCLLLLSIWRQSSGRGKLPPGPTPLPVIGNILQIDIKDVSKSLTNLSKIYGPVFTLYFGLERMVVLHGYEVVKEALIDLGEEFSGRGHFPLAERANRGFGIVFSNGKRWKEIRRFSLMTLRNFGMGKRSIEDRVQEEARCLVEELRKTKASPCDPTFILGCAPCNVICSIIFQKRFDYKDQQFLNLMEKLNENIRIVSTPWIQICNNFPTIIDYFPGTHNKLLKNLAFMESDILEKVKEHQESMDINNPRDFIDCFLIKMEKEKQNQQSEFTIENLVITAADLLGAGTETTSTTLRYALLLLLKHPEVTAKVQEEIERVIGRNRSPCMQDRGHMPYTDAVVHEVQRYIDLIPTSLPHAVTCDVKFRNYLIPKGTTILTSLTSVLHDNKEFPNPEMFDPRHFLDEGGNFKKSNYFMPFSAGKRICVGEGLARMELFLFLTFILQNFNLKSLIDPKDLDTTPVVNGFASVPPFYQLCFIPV
CYP2C19 activ – activators of human cytochrome P450 2C19 | activation factor at 5 µM | P33261 | recombinant CYP2C19, luciferin-H EGE luminescence; active compounds read high; 0 = fully inhibited enzyme, 1 = untreated enzyme | AID 1025 | 96,000 tested, under 10 active;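 active = activation factor of at least 2 at 5 µM in the primary screen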;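 note: 0 = wells with 2.5 mM tranylcypromine and 1 = vehicle-only wells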
Cav3 T inh – human Cav3.2 channel inhibition, primary screen; hit rate 4% among 100,000; B-score at 10 µM; Cav3.2-expressing cells, Fluo-4 calcium fluorescence FDSS; active compounds read low; O95180;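 active = single-dose well whose peak fluorescence ratio is a statistical outlier from its plate by either plate-standardised score or position-corrected B-score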
CYP2C9 inhib – human CYP2C9 inhibition | P11712 | CYP2C9 Supersomes, luciferin-H conversion, luminescence | inhibition, % at 5 µM | hit rate 20% among 96,000;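 active = blocking of liver enzyme CYP2C9 beyond about 50% at 5 µM, limit read from the data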
* hit, by the source's call. Hits are enriched below; roughly 27% of the tested compounds scored in any of these assays.

Screening CCCSC1=C(C#N)C(c2ccc(Cl)cc2Cl)CC(=O)N1 (centres undefined) returned CYP2C9 activ 0.3, CYP2C19 inhib 37, CYP2C19 activ 0.6, Cav3 T inh -0.094 and CYP2C9 inhib 67*.
`O=C(COc1ccccc1)N1CCN(c2nnc(-c3ccccc3)c3ccccc23)CC1` gave CYP2C9 activ 0.3, CYP2C19 inhib 74*, CYP2C19 activ 0.3, Cav3 T inh -2.4 and CYP2C9 inhib 74*.
For O=C1C2CC=CCC2C(=O)N1c1ccc(OCC(O)Cn2nnc3ccccc32)cc1 (centres undefined) the results were CYP2C9 activ 0.6, CYP2C19 inhib 16, CYP2C19 activ 0.8, Cav3 T inh 0.72 and CYP2C9 inhib 40.
Screening Nc1ccc(C(=O)Nc2ccco2)cc1 returned Cav3 T inh 0.11.
CN(C)C/C(Cl)=C(\Cl)c1ccccc1 was read as CYP2C9 activ 0.7, CYP2C19 inhib 57*, CYP2C19 activ 0.4, Cav3 T inh -0.091 and CYP2C9 inhib 27.
O=S(=O)(NCc1ccccc1)c1ccc(Cl)c(S(=O)(=O)NCc2ccccc2)c1 was read as CYP2C9 activ 0.7, CYP2C19 inhib 28, CYP2C19 activ 0.7, Cav3 T inh -3.4 and CYP2C9 inhib 26.
CC(=O)N1CCN(Cc2ccc(Br)s2)CC1 was read as CYP2C9 activ 1.3, CYP2C19 inhib 31, CYP2C19 activ 0.7, Cav3 T inh -1.6 and CYP2C9 inhib -28.
OCC1(O)OC[C@@H](O)[C@H]1O (some centres undefined) was read as Cav3 T inh 0.29.
CCc1ccc(NC(=O)CNC(=O)c2cn(-c3ccccc3OC)c(=O)c3ccccc23)cc1 was read as CYP2C9 activ 0, CYP2C19 inhib 98*, CYP2C19 activ 0, Cav3 T inh -4.2* and CYP2C9 inhib 99*.
Screening COc1cccc2cc(C(=O)N3CCN(C(=O)c4ccco4)CC3)c(=O)oc12 returned CYP2C9 activ 1.7, CYP2C19 inhib 11, CYP2C19 activ 0.9, Cav3 T inh 0.34 and CYP2C9 inhib -69.
COc1ccc(C)cc1NS(=O)(=O)c1cc(C)ccc1C was read as CYP2C9 activ 0.8, CYP2C19 inhib 41, CYP2C19 activ 0.6, Cav3 T inh -0.53 and CYP2C9 inhib 22.
For CC(C)(C)NC(=O)CSc1nc2ccc(NC(=O)CSc3nnnn3Cc3ccccc3)cc2s1 the results were CYP2C9 activ 0.5, CYP2C19 inhib 52*, CYP2C19 activ 0.5, Cav3 T inh -0.47 and CYP2C9 inhib 49.
`Cc1ccc(C)c2[nH]c(=O)c(CCNS(=O)(=O)c3ccccc3)cc12` gave CYP2C9 activ 0.4, CYP2C19 inhib 76*, CYP2C19 activ 0.2, Cav3 T inh -0.082 and CYP2C9 inhib 61*.
O=C(NC(C(=O)c1ccccc1)N1CCOCC1)c1ccccc1 (centres undefined) was read as CYP2C9 activ 0.1, CYP2C19 inhib 79*, CYP2C19 activ 0.2 and CYP2C9 inhib 91*.
For COc1cc(CNC2CCCC2)cc(Cl)c1OCc1ccc(F)cc1 the results were CYP2C9 activ 0.7, CYP2C19 inhib 95*, CYP2C19 activ 0, Cav3 T inh -1.9 and CYP2C9 inhib 31.
`CN(C)c1ccc(C2C3C(=O)NC(=O)C3ON2c2ccc(Cl)cc2)cc1` (centres undefined) gave CYP2C9 activ 0.6, CYP2C19 inhib 51*, CYP2C19 activ 0.5, Cav3 T inh 0.27 and CYP2C9 inhib 37.
CCCCCC(=O)Cc1cc(O)cc2c1C(=O)Oc1cc(O)c(C(=O)O)c(CCCCC)c1O2 was read as Cav3 T inh -3.1.
`C=CCOc1ccc2cccc(/C=N/NC(=O)c3cc4cc([N+](=O)[O-])ccc4s3)c2c1` gave CYP2C9 activ 0.6, CYP2C19 inhib 9, CYP2C19 activ 0.9, Cav3 T inh -1.3 and CYP2C9 inhib 43.
Screening CCCS(=O)(=O)N1CCN(C(=O)c2cc(OC)cc(OC)c2)CC1 returned CYP2C9 activ 0.9, CYP2C19 inhib 71*, CYP2C19 activ 0.3, Cav3 T inh 0.36 and CYP2C9 inhib 11.
Screening O=C(COC(=O)c1ccccn1)NCc1ccccc1 returned CYP2C9 activ 1, CYP2C19 inhib 69*, CYP2C19 activ 0.3, Cav3 T inh 0.2 and CYP2C9 inhib 5.
CNc1sc(C(=O)c2cccs2)c(N)c1-c1nc2ccccc2s1 was read as CYP2C9 activ 0.3, CYP2C19 inhib 29, CYP2C19 activ 0.7, Cav3 T inh -0.48 and CYP2C9 inhib 67*.
`CSc1oc(-c2ccco2)nc1S(=O)(=O)c1ccc(Br)cc1` gave CYP2C9 activ 0.7, CYP2C19 inhib 26, CYP2C19 activ 0.7, Cav3 T inh -1.8 and CYP2C9 inhib 28.
`Cc1ccc(OCc2nc(-c3ccccn3)no2)c(Br)c1` gave CYP2C9 activ 0.7, CYP2C19 inhib 84*, CYP2C19 activ 0.2, Cav3 T inh -2.9 and CYP2C9 inhib 31.
`C=C1CCN(c2ccc(C(=O)NCCC)cc2[N+](=O)[O-])CC1` gave Cav3 T inh 0.27.
CCCC(=O)N(c1ccc(OCC)cc1)C1C=CS(=O)(=O)C1 (centres undefined) was read as CYP2C9 activ 0.5, CYP2C19 inhib 63*, CYP2C19 activ 0.4, Cav3 T inh 0.39 and CYP2C9 inhib 46.
`CCCCN(CC)C(=O)Cn1ncc2c1-c1cc(C)ccc1OC2` gave CYP2C9 activ 0.3, CYP2C19 inhib 77*, CYP2C19 activ 0.2, Cav3 T inh -0.44 and CYP2C9 inhib 70*.
CCCC(O)(CCN1CCOCC1)c1ccc(Br)cc1 (centres undefined) was read as CYP2C9 activ 0.9, CYP2C19 inhib 36, CYP2C19 activ 0.6, Cav3 T inh -0.16 and CYP2C9 inhib 6.
Screening CCOc1ccc(NC(=O)CS(=O)(=O)c2cn(CC)c3ccccc23)cc1 returned CYP2C9 activ 0.6, CYP2C19 inhib 9, CYP2C19 activ 0.9, Cav3 T inh -0.092 and CYP2C9 inhib 38.
For Cc1ccc2c(n1)sc1c(N)ncnc12 the results were CYP2C9 activ 1, CYP2C19 inhib -6, CYP2C19 activ 1.1 and CYP2C9 inhib -3.
O=C(C1=C[C@H](c2coc3ccccc3c2=O)C[C@H](OCCCCO)O1)N1CCN(Cc2ccc3c(c2)OCO3)CC1 was read as Cav3 T inh 0.17.
For CCOC(=O)C(CC)Sc1nnc(COc2ccc(C)cc2)n1-c1ccccc1 (centres undefined) the results were Cav3 T inh -7.3*.
Screening COc1ccc(-n2ncc3c(N4CCCCC4)ncnc32)cc1 returned Cav3 T inh -0.031.
For O=C(Nn1c(Cc2cccs2)nc2ccccc2c1=O)c1ccc(F)c(F)c1 the results were Cav3 T inh 1.
